The list is not random: actives were taken first. Their share in the collection is about 2.6%.
AI-2 QS modul = modulates the Vibrio harveyi AI-2 quorum sensing system; Vibrio harveyi JMH597 AI-2 luminescence/OD600 ratio, 9 h; active compounds read low; strain lacks LuxN and CqsS sensors; 0 = neutral-control median; activity change, % at 7.5 µM; 300,000 compounds, 0.4% hits; AID 2094; in the data active = activity change below about -75%, passing the limit was not always enough;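 note: luminescence divided by OD600 gain over 9 h not by final OD600 alone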
PABP FP inh = blocks human PABP binding to poly(A) RNA; 290,000 compounds, 1% hits; fluorescence polarization; P11940; AID 2014; calls only at 35 µM;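 note: calls also rest on retests at 20 µM and on dose response follow-up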
Target sequence (P11940 whole entry, looked up): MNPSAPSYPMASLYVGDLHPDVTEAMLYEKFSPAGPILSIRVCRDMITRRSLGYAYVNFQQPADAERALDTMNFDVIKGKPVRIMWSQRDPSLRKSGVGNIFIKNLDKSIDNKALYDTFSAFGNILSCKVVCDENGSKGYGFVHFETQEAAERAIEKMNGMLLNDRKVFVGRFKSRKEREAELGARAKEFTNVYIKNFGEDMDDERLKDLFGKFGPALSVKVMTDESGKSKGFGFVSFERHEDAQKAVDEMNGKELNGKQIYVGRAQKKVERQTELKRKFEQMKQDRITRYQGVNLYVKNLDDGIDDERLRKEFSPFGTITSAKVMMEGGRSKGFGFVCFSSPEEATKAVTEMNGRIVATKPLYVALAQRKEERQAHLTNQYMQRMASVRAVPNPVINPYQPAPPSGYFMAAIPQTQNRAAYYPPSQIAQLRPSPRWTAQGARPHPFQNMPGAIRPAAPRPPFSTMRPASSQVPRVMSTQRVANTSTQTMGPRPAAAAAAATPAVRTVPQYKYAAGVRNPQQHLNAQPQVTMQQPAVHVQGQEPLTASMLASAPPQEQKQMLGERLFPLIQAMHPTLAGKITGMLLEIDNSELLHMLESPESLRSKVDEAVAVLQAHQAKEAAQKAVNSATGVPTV
PHOSPHO1 inh = blocks human PHOSPHO1 phosphatase activity; AID 1565; inhibition, % at 13.3 µM; Q8TCT1; recombinant PHOSPHO1, absorbance phosphatase assay; 290,000 compounds, 1.1% hits; in the data active = inhibition above about 60%
ABCB6 inh MLPCN = human ABCB6 transporter inhibition | fluorescence ratio to DMSO, % at 10 µM | Q9NP58 | K562-ABCB6 porphyrin accumulation, flow cytometry, 1 h; active compounds read low | 360,000 compounds, 0.19% hits;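 active = fluorescence ratio to DMSO below 75%, the collection mean minus 3 SD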;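 note: signal is porphyrin accumulated inside mitochondria; 100% equals median channel fluorescence of DMSO control wells; lower ratio means ABCB6 inhibition with less porphyrin fluorescence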
MLLE-PAM2 inh = inhibitors of microRNA-mediated deadenylation, human PABP1 MLLE binding; P11940; GST-MLLE / FITC-PAM2 fluorescence polarization; inhibition, % at 20 µM; 360,000 compounds, 0.36% hits; in the data active = inhibition above about 35%, passing the limit was not always enough;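 note: plate controls were DMSO wells with GST-MLLE for no effect and wells lacking GST-MLLE protein for full effect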
eIF4H FP inh = inhibitors of RNA binding by human eIF4H. AID 2012. eIF4H fluorescence polarization binding assay. Q15056. inhibition, % at 35 µM. 290,000 compounds, 0.94% hits;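 note: calls also rest on retests at 20 µM and on dose response follow-up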
Numbers without * were called inactive. Unless noted, the rule behind the calls is not given here.

Screening CC(C)NC(=O)c1sc2nc3c(c(-c4cccs4)c2c1N)CN(C)CC3 returned AI-2 QS modul 10, PABP FP inh inactive, PHOSPHO1 inh 63*, ABCB6 inh MLPCN 96, MLLE-PAM2 inh 66 and eIF4H FP inh 127.
`COc1cccc(-c2cnc3c(NC(C)=O)cc(-c4cccc(C(=O)NCCN(C)C)c4)cn23)c1` gave ABCB6 inh MLPCN 106 and MLLE-PAM2 inh -12.
For CCCc1ccc2c(C(F)(F)F)cc(C(F)(F)F)cc2n1 the results were ABCB6 inh MLPCN 99 and MLLE-PAM2 inh 3.
For CC(=O)Nc1cccc(OCC(=O)Nc2ccccc2)c1 the results were AI-2 QS modul 20, PABP FP inh inactive, PHOSPHO1 inh 9, ABCB6 inh MLPCN 90, MLLE-PAM2 inh 12 and eIF4H FP inh active.
Screening CCCn1cnc2c(c1=O)c1nc3ccccc3nc1n2CCC1=CCCCC1 returned PABP FP inh inactive, PHOSPHO1 inh 24 and eIF4H FP inh -5.

Compound activity (PubChem BioAssay)
